Autophagy mod: modulators of autophagy; 190,000 tested, 0.98% active; AID 463193; calls only at 10 µM (by protocol); MEF GFP-LC3 puncta imaging; test concentration mostly 10 µM;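 active = percentage of spot-positive cells more than 3 SD above its plate mean, without a fluorescence outlier flag or 80% toxicity; inconclusive = no clear call, values can overlap the other calls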;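 note: spot-positive cell cutoff set from DMSO-treated cells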
Insulin prom up: MIN6 insulin promoter up-regulation; MIN6 insulin promoter-GFP reporter, high-content imaging; hits give high values; z-score at 5 µM; 190,000 tested, 0.3% active;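 active = z-score above 3 at 5 µM with at least 500 cells counted in the well; inconclusive = wells under 500 cells, flagged as cytotoxic or low count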
L major viab: Leishmania major promastigote growth inhibition | inhibition, % at 10 µM | Leishmania major promastigotes, resazurin fluorescence viability | 200,000 tested, 9% active | AID 1063; in the data active = inhibition above about 50%;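 note: promastigotes grown with compound for 44 hours at 28 °C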
HCT116 PTEN-null: growth suppressors of cells with PTEN tumor suppressor deletion; viability, % at 10 µM; HCT116 PTEN-null viability, CellTiter-Glo, 60 h; hits give low values; 140,000 tested, 1.2% active;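 active = viability at or below a set limit, 4 SD under the median of all tested compounds, cut at about 3.7% in these data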;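 note: PTEN knockout HCT116 line with beta catenin targeted HCT116 as companion control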
bCat KO growth: beta-catenin-lacking colon tumor cell growth suppression; 140,000 tested, 1.5% active; viability, % at 10 µM; HCT116 beta-catenin knockout viability, CellTiter-Glo, 60 h; hits give low values; AID 818;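 active = viability at or under a set limit, the compound median less 4 SD, cut at about 6% in these data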;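 note: 0% = Hyamine 1622 control at 20 µM and 100% = untreated cell control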
Insulin prom inh: TRM-6 insulin promoter activity inhibition; TRM-6 cells (human fetal islet line), insulin promoter-eGFP reporter, imaging; reporter expression induced with tamoxifen; inhibition, % at 2 µM; 130,000 tested, 0.9% active; AID 1273;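 active = inhibition above the mean plus 3 SD, with well images judged a real hit on visual review, cut at about 60% in these data, passing the limit was not always enough; inconclusive = inhibition over the cutoff but images rejected on review; inactive = inhibition not above the cutoff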
* hit, by the source's call. In the library only some 9.6% were active in any assay of this set; here they are far more common.

For COCCn1c(SCCN2CCCCC2)nc2ccccc2c1=O the results were Autophagy mod inactive, Insulin prom up 0.09, L major viab 100.2*, HCT116 PTEN-null 95.8 and bCat KO growth 89.8.
CCOc1ccc(CNC(=O)c2ccc(Sc3ccc(Cl)cc3)c(NC(C)=O)c2)cc1OC was read as Autophagy mod inactive, Insulin prom up -0.22, L major viab 5.8, HCT116 PTEN-null 76.0, bCat KO growth 76.3 and Insulin prom inh -33.3.
COc1ccc(C(=O)c2sc3nc(-c4ccc(OC)cc4)ccc3c2N)cc1 was read as Autophagy mod active, Insulin prom up 0.68, L major viab -5.5, HCT116 PTEN-null 99.4, bCat KO growth 89.6 and Insulin prom inh -245.4.
For CCn1c(NCc2cc(Br)ccc2NS(=O)(=O)c2ccc(C)cc2)nc2ccccc21 the results were Autophagy mod inactive, Insulin prom up -0.69, L major viab 99.5*, HCT116 PTEN-null 28.9, bCat KO growth 61.9 and Insulin prom inh -37.1.
Screening Cc1ccc(C(=O)N2CCN(c3ccccc3)CC2)cc1S(=O)(=O)N1CCCC1 returned Autophagy mod inactive, L major viab -4.8, HCT116 PTEN-null 74.3 and bCat KO growth 71.6.
For CCN1CC(CN(C)Cc2nc(-c3ccc(C(F)(F)F)cc3)oc2C)CC1=O (stereo unspecified) the results were Autophagy mod inactive, Insulin prom up 0.2 and L major viab 55.7*.
Screening O=C1CN(C(=O)c2cc([N+](=O)[O-])ccc2Cl)C(c2ccc(F)cc2)c2cc(F)ccc2N1 (stereo unspecified) returned Autophagy mod inactive, Insulin prom up -0.39, L major viab 79.3*, HCT116 PTEN-null 79.8, bCat KO growth 77.9 and Insulin prom inh -76.0.
`Cc1cc(=O)n2[nH]nnc2n1` gave Insulin prom up -0.05.
C=C(C)CN1CCN(S(=O)(=O)c2ccc(C)c(N(C)S(=O)(=O)c3ccc(C)cc3)c2C)CC1 was read as Autophagy mod inactive, Insulin prom up 0.41, L major viab 98.3*, HCT116 PTEN-null 66.5, bCat KO growth 70.1 and Insulin prom inh -50.0.
For COc1ccc(-n2c(-c3ccccc3)cc3c2CCCC3=O)cc1 the results were Autophagy mod inactive, Insulin prom up -0.41, L major viab 79.7*, HCT116 PTEN-null 68.6, bCat KO growth 65.8 and Insulin prom inh 34.8.
Screening COC(=O)c1ccccc1-c1ccc(/C=N/Nc2nc(N3CCCC3)nc(N3CCCC3)n2)o1 returned Insulin prom up -0.18.
Screening OC1(c2cccc(C(F)(F)F)c2)CCN(Cc2nc(-c3cnccn3)no2)CC1 returned Autophagy mod inactive, Insulin prom up 0.47 and L major viab 77.6*.
CCOC(=O)c1ccc2c(c1)n(CC)c(/C=C/N(C)c1ccccc1)[n+]2CC was read as Autophagy mod inactive, Insulin prom up inconclusive, L major viab 100.2*, HCT116 PTEN-null 17.6, bCat KO growth 14.3 and Insulin prom inh 18.5.
For CCN(CC)S(=O)(=O)c1ccc(C(=O)OCC(=O)Nc2ccc(-c3nc4ccc(C)cc4s3)cc2)cc1 the results were Autophagy mod inactive, Insulin prom up 1.05, L major viab 57.9*, HCT116 PTEN-null 63.0, bCat KO growth 57.6 and Insulin prom inh 9.1.
Screening CC(=O)N1CCN(c2nc(-c3ccco3)c3c(c2C#N)CC(C)(C)SC3)CC1 returned Autophagy mod inactive, Insulin prom up 0.58, L major viab 3.9, HCT116 PTEN-null 63.5, bCat KO growth 76.4 and Insulin prom inh -13.9.
Screening Cc1sc2nc(CN3CCCC3)nc(N3CCC(C(N)=O)CC3)c2c1C returned Autophagy mod inactive, L major viab 0.4, HCT116 PTEN-null 80.8, bCat KO growth 89.5 and Insulin prom inh -13.3.
`CCOC(=O)CCSc1nc(C)cc(C(F)(F)F)c1C#N` gave Autophagy mod active, Insulin prom up 2.28, L major viab -4.7, HCT116 PTEN-null 87.0, bCat KO growth 76.6 and Insulin prom inh -355.6.
Screening CN(c1cccc(NC(=O)CN(c2ccc(C34CC5CC(CC(C5)C3)C4)cc2)S(C)(=O)=O)c1)S(C)(=O)=O returned Autophagy mod inactive, Insulin prom up -1.66, L major viab 89.8*, HCT116 PTEN-null 2.0*, bCat KO growth 1.9* and Insulin prom inh -12.5.
Screening Nc1c(C(=O)NCCN2CCOCC2)c2nc3ccccc3nc2n1-c1ccc2c(c1)OCO2 returned Autophagy mod active, Insulin prom up 0.45, L major viab 21.6, HCT116 PTEN-null 81.4 and bCat KO growth 90.5.
Screening O=Cc1cn(CCC(=O)O)nc1-c1cccc(Cl)c1 returned Autophagy mod inactive, Insulin prom up 0.71, L major viab -8.0 and Insulin prom inh 15.8.
Screening CCOC(=O)C1CCCN(C(=O)c2cn(C)c3ccc(S(=O)(=O)N4CCCC4)cc3c2=O)C1 (stereo unspecified) returned Autophagy mod inactive, Insulin prom up 0.24, L major viab -7.8, HCT116 PTEN-null 109.5 and bCat KO growth 94.5.
Screening Nc1c(C(=O)NCCN2CCOCC2)c2nc3ccccc3nc2n1-c1ccccc1 returned Autophagy mod inactive, L major viab 13.1, HCT116 PTEN-null 74.8 and bCat KO growth 77.7.
CCc1nnc(NC(=O)CSc2nnc(-c3ccoc3C)n2-c2ccc(C)cc2)s1 was read as Autophagy mod inactive, Insulin prom up 0.02, L major viab -2.4, HCT116 PTEN-null 105.9 and bCat KO growth 92.2.
For CCN1CCN(CCCNC(=O)c2cc3c(=O)[nH]c4ccccc4c3s2)CC1 the results were Autophagy mod inactive, L major viab 8.9, HCT116 PTEN-null 67.0, bCat KO growth 63.6 and Insulin prom inh -26.9.
`C#CCOC(=O)C(NC(=O)c1ccccc1)=C(C)C` gave Autophagy mod inactive, Insulin prom up 0.25, L major viab -0.9, HCT116 PTEN-null 90.6, bCat KO growth 87.8 and Insulin prom inh -26.1.
CC(C)c1ccccc1NC(=S)NC1CCCCC1 was read as Autophagy mod inactive, Insulin prom up -1.36, L major viab 34.6 and Insulin prom inh 29.4.
CC(=O)N1CCCc2cc(S(=O)(=O)N(C)Cc3ccccc3)ccc21 was read as Autophagy mod inactive, Insulin prom up 1.33, L major viab 61.0*, HCT116 PTEN-null 87.0, bCat KO growth 80.1 and Insulin prom inh 31.4.
For O=C(Cc1cccs1)NNC(=S)NC(=O)c1ccccc1 the results were Autophagy mod inactive, Insulin prom up -0.11, L major viab 3.7, HCT116 PTEN-null 17.0, bCat KO growth 21.0 and Insulin prom inh 3.7.
For COC(=O)c1ccc(C(=O)OC)c(NC(=S)N2CC(C)CC(C)C2)c1 (stereo unspecified) the results were Autophagy mod inactive, Insulin prom up -0.25, L major viab -4.8, HCT116 PTEN-null 94.9, bCat KO growth 95.8 and Insulin prom inh -65.5.
Screening O=C(O)/C=C/C(=O)Nc1ccc(OCc2ccccc2)cc1 returned Insulin prom up 0.12.
Screening O=C(Nc1ccc(S(=O)(=O)Nc2ncccn2)cc1)c1ccc(S(=O)(=O)N2CCCC2)cc1 returned Autophagy mod inactive, Insulin prom up 1.97 and L major viab 18.0.

Screens from PubChem BioAssay.
